# Measured values: the supplement of paper PMC10981050
# Where “and” joins values, the source holds several entries; their conditions need not be identical. Equal values may be shown once. Where a name gives a salt, the structure may show the parent alone.
# How the values were obtained:
# Experiment in all cases: cell viability relative to vehicle control; higher = less cytotoxic
# Conditions in all cases: 10 µM
# K562 = system: K562
# Method in brief: (§1)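 Screening covered the Selleck bioactive, kinase and epigenetic probe libraries, less identity-inconsistent compounds, on CRISPR-edited mutant clones and isogenic wild-type clones of four leukaemia lines. Cells, at 2000 per well in 50 µL medium, received a single 10 µM acoustically dispensed dose. After 48 h the supernatant was removed and CellTiter-Glo luminescence was read. Viability was analysed in Genedata Screener as percent of the on-plate vehicle control.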
# MARIMO = system: MARIMO
# Method in brief: as §1
# MOLM14 = system: MOLM14
# Method in brief: as §1
# OCI-AML2 = system: OCI-AML2
# Method in brief: as §1
Structure (SMILES),cell viability (K562; SRSF2 genotype: SRSF2 P95H/wt),cell viability (K562; SRSF2 genotype: SRSF2 wt/wt),cell viability (MARIMO; SRSF2 genotype: SRSF2 P95H/wt),cell viability (MARIMO; SRSF2 genotype: SRSF2 wt/wt),cell viability (MOLM14; SRSF2 genotype: SRSF2 P95H/wt),cell viability (MOLM14; SRSF2 genotype: SRSF2 wt/wt),cell viability (OCI-AML2; SRSF2 genotype: P95H/wt),cell viability (OCI-AML2; SRSF2 genotype: wt/wt)
O=C(Nc1ccc(Oc2ccc(Cl)cc2)c(Cl)c1)c1cc(I)cc(I)c1O [Rafoxanide],85.2% and 95.8%,97.9%,101%,111%,80.4%,108%,105%,101%
Cc1cc(SCc2sc(-c3ccc(C(F)(F)F)cc3)nc2C)ccc1OCC(=O)O,102% and 95.2%,96.7%,92%,103%,87.6%,97.3%,90.4%,95.4%
C=C1C(=O)O[C@@H]2/C=C(\C)CC/C=C(\C)CC[C@@H]12 [Costunolide],23.8% and 32%,41.4%,25.3%,17.8%,3.29%,5.5%,2.25%,7.11%
Nc1ncnc2c1C(=O)N(c1ccc([C@H]3CC[C@H](CC(=O)O)CC3)cc1)CCO2,107% and 104%,110%,105%,107%,105%,105%,108%,123%
CCCSc1ccc2[nH]c(NC(=O)OC)nc2c1 [Albendazole (Albenza)],19.1% and 33.6%,30.6%,9.83%,11.3%,6.95%,2.47%,5.18%,12.9%
COc1cc(C(=O)OCCCCNC(=N)N)cc(OC)c1O [Leonurine Hydrochloride],95.9% and 95.7%,101%,98.8%,95.4%,98%,102%,101%,98.6%
CN1CCN(c2ccc(OC(F)(F)F)c(Nc3ncc4c(n3)-c3c(c(C(N)=O)nn3CCO)CC4)c2)CC1,29.2% and 49.6%,46%,24.7%,22.9%,17.5%,4.9%,14.6%,18.8%
O=P(O)(O)Oc1cccc2ccccc12 [1-Naphthyl phosphate potassium salt],104% and 95%,97.8%,87.5%,107%,91.7%,104%,83.9%,91.1%
Cc1ccccc1C(C(=O)NC1CCCCC1)N(C(=O)Cn1ccnc1C)c1cccc(F)c1 (stereo not drawn),103% and 101%,97.1%,99.2%,98.6%,100%,99.8%,101%,105%
O=C(NC1CCOCC1)c1ccc(-c2cc(-c3c[nH]nc3-c3ccccn3)ccn2)cc1,88.3% and 99.8%,93%,102%,110%,103%,103%,101%,101%
CCCc1cc2c(N3CCN(C4=NCC(C)(C)S4)CC3)ncnc2s1 [MI-2 (Menin-MLL inhibitor)],73.4% and 74.9%,71.4%,62.1%,57.1%,76.2%,84.1%,45.1%,53.3%
CC1CCN(CC[C@H]2CCCN2S(=O)(=O)c2cccc(O)c2)CC1,101%,95%,97.8%,106%,96.5%,103%,92.9%,98.7%
CC(C)CN(CC(=O)N1CCN(CC(OCc2ccc3ccccc3c2)c2ccc(Cl)cc2Cl)CC1)CC(C)C (stereo not drawn),73.4% and 83%,79.2%,54.3%,43.2%,56.2%,71%,36%,41.8%
COc1cc(/C=C/C(=O)O[C@H]2[C@H](O)[C@@H](CO)O[C@@]2(CO)O[C@H]2O[C@H](CO)[C@@H](O)[C@H](O)[C@H]2O)ccc1O [Sibiricose A5],113% and 112%,115%,108%,99.2%,110%,112%,107%,95.7%
Cc1cnc(Nc2ccc(N3CCN(C)CC3)cc2)nc1Nc1cccc(S(=O)(=O)NC(C)(C)C)c1,0.99% and 2.2%,2.6%,17.1%,16.1%,0.12%,0.18%,0.19%,2.96%
C[C@@H]1O[C@@H](O[C@H]2[C@H](Oc3cc(O)c4c(c3)O[C@H](c3ccc(O)cc3)CC4=O)O[C@H](CO)[C@@H](O)[C@@H]2O)[C@H](O)[C@H](O)[C@H]1O [Naringin (Naringoside)],101% and 119%,111%,102%,107%,106%,109%,112%,100%
CCCCCCCCCCCCCCCCCCCCCC(=O)O [Behenic Acid],101% and 91.8%,103%,97.7%,112%,104%,108%,91.8%,102%
Cc1nnc(C(=O)NC(C)(C)c2nc(C(=O)NCc3ccc(F)cc3)c(O)c(=O)n2C)o1 [Raltegravir (MK-0518)],101% and 94.3%,94.6%,95.8%,103%,98.1%,93.5%,95.4%,98%

Structure (SMILES),cell viability (K562; SRSF2 genotype: SRSF2 P95H/wt),cell viability (K562; SRSF2 genotype: SRSF2 wt/wt),cell viability (MARIMO; SRSF2 genotype: SRSF2 P95H/wt),cell viability (MARIMO; SRSF2 genotype: SRSF2 wt/wt),cell viability (MOLM14; SRSF2 genotype: SRSF2 P95H/wt),cell viability (MOLM14; SRSF2 genotype: SRSF2 wt/wt),cell viability (OCI-AML2; SRSF2 genotype: P95H/wt),cell viability (OCI-AML2; SRSF2 genotype: wt/wt)
Cc1ccsc1C(=CCCN1CCC[C@@H](C(=O)O)C1)c1sccc1C [Tiagabine],100% and 93.4%,96.7%,91.8%,109%,97%,101%,89%,111%
CC(C[N+](C)(C)C)OC(N)=O (stereo not drawn) [Bethanechol chloride],97.9% and 102%,102%,111%,112%,108%,109%,109%,98.2%
C[C@@H]1O[C@@H]1P(=O)(O)O [fosfomycin tromethamine],108% and 107%,100%,109%,114%,103%,104%,106%,98.6%
C[C@@H]1COCCN1c1cc(-c2ccnn2C)c2ccnc(-c3ccn[nH]3)c2n1,8.97% and 14.2%,10.6%,17.3%,26.6%,19.1%,9.25%,15%,17.1%
O=C(Cn1cnnn1)N[C@@H]1C(=O)N2C(C(=O)O)=C(CSc3nncs3)CS[C@H]12 [Ceftezole],102% and 97.3%,103%,96.3%,105%,105%,104%,103%,109%
OC[C@H]1O[C@H](O[C@H]2O[C@H](CO)[C@@H](O)[C@H](O)[C@H]2O)[C@H](O)[C@@H](O)[C@@H]1O [D-(+)-Trehalose dihydrate],103% and 99.5%,102%,106%,111%,104%,108%,105%,108%
CC(C)=C1CC[C@@H](C)CC1=O [Pulegone],95.9% and 92.3%,93%,101%,95.6%,98.1%,96.3%,96%,98.7%
Nc1nc(NCCNc2ncc(-n3ccnc3)c(-c3ccc(Cl)cc3Cl)n2)ccc1[N+](=O)[O-],110% and 106%,99.1%,125%,132%,109%,115%,131%,148%
CCCCNc1cc(C(=O)O)cc(S(N)(=O)=O)c1Oc1ccccc1 [Bumetanide],105% and 102%,102%,96.5%,108%,105%,101%,99.9%,110%
CC(C)(O)[C@H]1CC[C@@](C)(C2[C@@H](O)C[C@@]3(C)[C@@H]4C[C@H](O)C5C(C)(C)[C@@H](O)CCC56CC46CC[C@]23C)O1 (stereo partly drawn) [Cycloastragenol],105% and 109%,97.6%,112%,118%,108%,107%,111%,110%
CC(C)NCC(O)COc1ccc(COCCOC(C)C)cc1 (stereo not drawn) [Bisoprolol fumarate],94.1% and 90.5%,89.9%,93.2%,94.5%,83.8%,91.5%,93.6%,99.8%
COc1ccc(C2=N[C@@H](c3ccc(Cl)cc3)[C@@H](c3ccc(Cl)cc3)N2C(=O)N2CCNC(=O)C2)c(OC(C)C)c1 [Nutlin-3],91.4% and 99.4%,89.2%,87.4%,93.3%,0.14%,1.06%,9.37%,32.1%
"O=C(c1ccc(F)c(F)c1Nc1ccc(I)cc1F)N1CC(O)([C@@H]2CCCCN2)C1 [Cobimetinib (GDC-0973, RG7420)]",22.4% and 35.4%,35.5%,27.5%,28.6%,29.6%,21.1%,18.2%,26.1%
C[C@H](CC[C@@H](O[C@@H]1O[C@H](CO[C@@H]2O[C@H](CO)[C@@H](O)[C@H](O)[C@H]2O)[C@@H](O)[C@H](O)[C@H]1O[C@@H]1O[C@H](CO)[C@@H](O)[C@H](O)[C@H]1O)C(C)(C)O)[C@H]1CC[C@@]2(C)[C@@H]3CC=C4[C@@H](CC[C@H](O[C@@H]5O[C@H](CO[C@@H]6O[C@H](CO)[C@@H](O)[C@H](O)[C@H]6O)[C@@H](O)[C@H](O)[C@H]5O)C4(C)C)[C@]3(C)[C@H](O)C[C@]12C [Mogroside V],94.9% and 96.3%,101%,92.7%,104%,104%,104%,103%,97.7%
NCc1c[nH]c(=S)n1[C@@H]1CCc2c(F)cc(F)cc2C1 [(R)-Nepicastat HCl],101% and 97%,102%,94.9%,110%,97.2%,101%,104%,103%
Nc1ccccc1NC(=O)c1ccc(CNc2nccc(-c3cccnc3)n2)cc1 [Mocetinostat (MGCD0103)],4.12% and 14.8%,10.5%,7.4%,9.28%,0.6%,0.42%,0.44%,3.29%
C[C@H]1[C@H](C)CC[C@]2(C(=O)O)CC[C@]3(C)C(=CC[C@@H]4[C@@]5(C)CC[C@H](O)C(C)(C)[C@@H]5CC[C@]43C)[C@H]12 [Ursolic acid (Malol)],96.5% and 93.7%,90.6%,87.2%,102%,98.2%,97%,81.4%,92.8%
CO[C@H]1/C=C/O[C@@]2(C)Oc3c(C)c(O)c4c(O)c(c5c(nc6cc(C)ccn65)c4c3C2=O)NC(=O)/C(C)=C\C=C\[C@H](C)[C@H](O)[C@@H](C)[C@@H](O)[C@@H](C)[C@H](OC(C)=O)[C@@H]1C [Rifaximin (Xifaxan)],97.9% and 106%,98.1%,103%,107%,105%,101%,111%,98.7%
